Screening results: PubChem BioAssay, several laboratories
Sampled rows, rich in hits. Any-hit rate of the full collection: about 4.1%.
Shn3 inh set2 = reduction of Shn3 3'UTR firefly luciferase signal, primary screen, Schnurri-3 inhibitor project, cell-based, Clone20 osteoblasts, set 2 | 360,000 tested, 0.52% active | inhibition, % at 12.5 µM | Clone20 osteoblast Shn3 3'UTR firefly luciferase, 24 h;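 active = mean inhibition of at least 75% with every replicate also reaching 75%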;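 note: 0% = median of neutral control wells and 100% = pilot-screen positive control compound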
TROY signal inh = inhibitors of TROY-driven NF-kB signaling, primary screen, Q293 LMP1-TROYcd cells, NF-kB luciferase, uHTS. AID 1347056, 2019. inhibition, % at 10 µM. 360,000 tested, 0.98% active. Q293 LMP1-TROYcd NF-kB luciferase reporter, 4 h;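 active = compounds whose plate-normalised and pattern-corrected inhibition of the luciferase reporter signal at the single screening dose is 50% or more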
EBV LMP1 NFkB = EBV LMP1-driven NF-kappaB luciferase reporter inhibitors, primary screen, cell-based, luminescence, single point | LMP1-induced NF-kappaB luciferase reporter cells | inhibition, % at 12.5 µM | 350,000 tested, 0.69% active | AID 504558, 2011; in the data active = inhibition above about 41%;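 note: 0% = neutral control wells and 100% = reference inhibitor control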
TRPM1 prom inh = inhibitors of MITF-dependent TRPM1 promoter reporter, primary screen, cell-based, SK-MEL-5, single point, luciferase; SK-MEL-5 TRPM1 promoter luciferase, 24 h; AID 488899, 2010; inhibition, % at 12.5 µM; 330,000 tested, 0.83% active;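 active = mean inhibition across replicates of 60% or more, whatever share of single replicates reaches that level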
Peg3 prom inh = Peg3 promoter-driven luciferase inhibitors, primary screen, cell-based, HeLa, luciferase luminescence; inhibition, % at 20 µM; AID 588405, 2011; 360,000 tested, 1.7% active; HeLa PEG-Prom luciferase reporter, overnight;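 active = inhibition of at least 50% at 20 µM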
TWEAK-Fn14 inh = inhibitors of TWEAK-Fn14 signaling, primary screen, luciferase reporter cells, uHTS. inhibition, % at 10 µM. 360,000 tested, 2% active. AID 1159606, 2016. TWEAK-stimulated Fn14 reporter cells, luciferase luminescence, 8 h; in the data active = inhibition above about 50%
* hit, by the source's call; ? = inconclusive; . = not tested or not shown.

SMILES	Shn3 inh set2	TROY signal inh	EBV LMP1 NFkB	TRPM1 prom inh	Peg3 prom inh	TWEAK-Fn14 inh
C=CCOC(=O)/C(=C\c1ccccc1)NC(=O)c1ccc(C)cc1	-83	51*	-8	-47	-213	16
CC1(C)Cc2c(sc(NC(=O)COc3ccc(Cl)cc3Cl)c2C(N)=O)C(C)(C)N1	2	-11	-11	-6	34	-1
Cc1cc(N2CCN(C(=O)c3ccco3)CC2)c2ccccc2n1	-15	-12	11	5	10	7
O=c1/c(=C\c2cccn2-c2ccccc2)sc2nc3ccccc3n12	-59	45	-19	-47	-246	61*
COc1ccc(Cl)cc1C(Nc1cccnc1)c1ccc2cccnc2c1O (stereo not drawn)	78	-7	9	29	35	15
Cc1cc(C)c(S(=O)(=O)Nc2nnc(CC(C)C)s2)c(C)c1	19	3	82*	-6	4	-7
CCOC(=O)Cn1c(=NC(=O)C2COc3ccccc3O2)sc2cc(S(N)(=O)=O)ccc21 (stereo not drawn)	-1	0	-6	-10	3	-8
CCc1ccc(OCc2n[nH]c(=S)n2Cc2ccccc2)cc1	6	-10	-2	-15	-9	2
O=C(Nc1nc2ccc(F)cc2s1)C1=COCCO1	-23	36	51*	19	-29	85*
COc1ccccc1OCCNC(=O)c1cccc(S(=O)(=O)N2CC(C)OC(C)C2)c1 (stereo not drawn)	8	1	8	-4	8	-1
N#Cc1cc(-c2ccccc2)[nH]c1-c1nccc2ccccc12	?	25	24	-1	-16	56*
CC1CCC(C(C)C)C(OC(=O)C[n+]2cccc(C(N)=O)c2)C1 (stereo not drawn)	5	3	-8	-4	0	-16
COCc1cc([C@@H]2C[C@H]3CN(c4ccccc4)C(=O)[C@]34CCCN24)ccc1OC	-9	3	9	-6	54*	-18
CNC(=S)N(C)/N=C1/C(=O)N(Cc2c(Cl)cccc2Cl)c2ccccc21	16	9	2	.	27	34
COC(=O)C1=C(C(=O)OC)[C@@H]2N(C)c3ccccc3[C@@]23C[C@@H](C(=O)OC)N(C(=O)c2ccc(Br)cc2)C3=N1	56	20	11	11	82*	48
O=C(O)c1ccc(N/N=C/c2cc3c(cc2[N+](=O)[O-])OCO3)cc1	-24	-7	8	23	13	34
COc1ccc(NC(=O)COc2ccccc2)c(OC)c1	-101	-53	-11	-63	-110	-18
O=C1c2ccccc2C(Nc2ccc3c(c2)OCCO3)N1c1ccc(Cl)cn1 (stereo not drawn)	-7	-1	-8	-23	-23	15
COc1ccccc1-c1cc(NC=O)c2ncc(-c3cccc(C(F)(F)F)c3)n2c1	41	12	.	.	22	1
COP(=O)(OC)c1nc(-c2ccc(C)cc2)oc1N1CCCCC1	12	-15	0	10	12	-12
CCN(CC)S(=O)(=O)c1ccc(C(=O)NCCOC(=O)c2ccc(F)cc2F)cc1	-5	1	-9	6	6	10
O=C(c1cc(C2CC2)nc2ccc(Br)cc12)N1N=C(C(F)F)CC1(O)C(F)F (stereo not drawn)	1	54*	-15	8	60*	20
O=C(/C=C/c1ccccc1)CC(O)(c1ccccc1)C(F)(F)C(F)F (stereo not drawn)	25	64*	-2	19	101*	69*
CCC(CO)[n+]1c(C)cc(/C=C2\Sc3ccccc3N2Cc2ccccc2)cc1C (stereo not drawn)	76	-47	-3	82*	62*	-3
Cc1ccc(S(C)(=O)=O)cc1C(=O)OCC(=O)N1CCCC1=O	0	3	-2	2	-4	-4
SMILES	Shn3 inh set2	TROY signal inh	EBV LMP1 NFkB	TRPM1 prom inh	Peg3 prom inh	TWEAK-Fn14 inh
COc1ccc(C2/C(=C(/O)c3ccc(C)cc3)C(=O)C(=O)N2C)cc1 (stereo not drawn)	4	-17	-8	4	12	6
Oc1ccc(C[C@H]2CNC(=S)N2CC2CCCN2C[C@H](Cc2ccc(O)cc2)N2C[C@H](Cc3ccc(O)cc3)N(CC3CCCCC3)C2=S)cc1 (stereo partly drawn)	62	45	-12	55	43	96*
COc1cc(OC)c2cc(C(=O)N/N=C/c3cccc(OC)c3O)[nH]c2c1	96*	-11	-3	54	57*	41
COc1ccc(CCC(=O)NCCc2nc3ccccc3[nH]2)cc1	-11	-20	-3	3	-1	13
COc1ccc(CC(=O)Nc2nc(-c3cc(OC)ccc3OC)cs2)cc1	19	20	-2	-13	27	65*
COc1ccc(CCN2CC(C(=O)NCC(=O)Nc3ccc(F)c(F)c3)CC2=O)cc1OC (stereo not drawn)	-24	9	1	-3	-4	-4
O=C(CCN1C(=O)/C(=C/c2ccccc2)SC1=S)NCCc1ccc(O)cc1	-21	-19	5	-5	95*	-5
Cc1c(S(=O)(=O)Nc2ccc3c(c2)OCCO3)cnn1C	-5	0	-8	-3	4	37
COc1ccc(Nc2nc(Nc3ccc(OC)cc3)nc(-n3[nH]c(=O)c(C)c3C)n2)cc1	81*	5	27	3	48	42
COc1ccc(S(=O)(=O)N2CCN(C(=O)COc3ccc(C)c(C)c3)CC2)cc1OC	10	-3	4	10	31	16
N/C(=N\OC(=O)c1ccc(Br)cc1)c1ccccc1	-39	-7	-41	-74	-250	27
CC(C)C(Cl)=NOC(=O)Nc1ccc(S(N)(=O)=O)cc1	95*	-17	1	16	88*	56*
COc1ccc(OC)c(S(=O)(=O)NC(C)CCc2ccccc2)c1 (stereo not drawn)	-33	5	51*	5	24	-4
COc1ccc(C(=O)Nc2sc3c(c2C#N)CCN(C(C)=O)C3)cc1	7	-24	-6	17	-7	-12
NCC1CCN(c2nc3ccccc3c3c2CCCC3)CC1	0	12	-3	4	102*	-15
CCOC(=O)c1c(C)n(C)c2ccc(OC)c(NC(=O)CN3CCSCC3)c12	19	9	-1	3	77*	8
NS(=O)(=O)c1c(Sc2ccccc2C(=O)O)ccc2ccccc12	13	-9	-12	4	-159	54*
O=C(Nc1nc2ccccc2[nH]1)c1ccccc1OC(F)F	-36	27	8	1	-104	64*
